In all, about 360,000 compounds went through this assay and about 16,000 (4.4%) were called active. Not shown: some 9% with an inconclusive outcome. Many of the other results were omitted from the sample, so actives are more common in it than they were. Values without a mark were called inactive. Calls follow the shape of the dose curve; as a rule, active = well fitted inhibition curve with a large enough effect; inconclusive = small, poorly fitted or top-dose-only effect; inactive = no such curve, though single readings can be large or run the other way.
What follows are compounds tested against Bromodomain adjacent to zinc finger domain protein 2B (Homo sapiens) (UniProt Q9UIF8) (assay: qHTS Assay for Inhibitors of BAZ2B). Details: AlphaScreen BAZ2B-H3K14Ac peptide displacement; series mostly up to 114 µM; activity change, negative = inhibition: at the top concentration.
Sequence of Bromodomain adjacent to zinc finger domain protein 2B (Homo sapiens) (Q9UIF8 whole entry, looked up, the tested form may be a part): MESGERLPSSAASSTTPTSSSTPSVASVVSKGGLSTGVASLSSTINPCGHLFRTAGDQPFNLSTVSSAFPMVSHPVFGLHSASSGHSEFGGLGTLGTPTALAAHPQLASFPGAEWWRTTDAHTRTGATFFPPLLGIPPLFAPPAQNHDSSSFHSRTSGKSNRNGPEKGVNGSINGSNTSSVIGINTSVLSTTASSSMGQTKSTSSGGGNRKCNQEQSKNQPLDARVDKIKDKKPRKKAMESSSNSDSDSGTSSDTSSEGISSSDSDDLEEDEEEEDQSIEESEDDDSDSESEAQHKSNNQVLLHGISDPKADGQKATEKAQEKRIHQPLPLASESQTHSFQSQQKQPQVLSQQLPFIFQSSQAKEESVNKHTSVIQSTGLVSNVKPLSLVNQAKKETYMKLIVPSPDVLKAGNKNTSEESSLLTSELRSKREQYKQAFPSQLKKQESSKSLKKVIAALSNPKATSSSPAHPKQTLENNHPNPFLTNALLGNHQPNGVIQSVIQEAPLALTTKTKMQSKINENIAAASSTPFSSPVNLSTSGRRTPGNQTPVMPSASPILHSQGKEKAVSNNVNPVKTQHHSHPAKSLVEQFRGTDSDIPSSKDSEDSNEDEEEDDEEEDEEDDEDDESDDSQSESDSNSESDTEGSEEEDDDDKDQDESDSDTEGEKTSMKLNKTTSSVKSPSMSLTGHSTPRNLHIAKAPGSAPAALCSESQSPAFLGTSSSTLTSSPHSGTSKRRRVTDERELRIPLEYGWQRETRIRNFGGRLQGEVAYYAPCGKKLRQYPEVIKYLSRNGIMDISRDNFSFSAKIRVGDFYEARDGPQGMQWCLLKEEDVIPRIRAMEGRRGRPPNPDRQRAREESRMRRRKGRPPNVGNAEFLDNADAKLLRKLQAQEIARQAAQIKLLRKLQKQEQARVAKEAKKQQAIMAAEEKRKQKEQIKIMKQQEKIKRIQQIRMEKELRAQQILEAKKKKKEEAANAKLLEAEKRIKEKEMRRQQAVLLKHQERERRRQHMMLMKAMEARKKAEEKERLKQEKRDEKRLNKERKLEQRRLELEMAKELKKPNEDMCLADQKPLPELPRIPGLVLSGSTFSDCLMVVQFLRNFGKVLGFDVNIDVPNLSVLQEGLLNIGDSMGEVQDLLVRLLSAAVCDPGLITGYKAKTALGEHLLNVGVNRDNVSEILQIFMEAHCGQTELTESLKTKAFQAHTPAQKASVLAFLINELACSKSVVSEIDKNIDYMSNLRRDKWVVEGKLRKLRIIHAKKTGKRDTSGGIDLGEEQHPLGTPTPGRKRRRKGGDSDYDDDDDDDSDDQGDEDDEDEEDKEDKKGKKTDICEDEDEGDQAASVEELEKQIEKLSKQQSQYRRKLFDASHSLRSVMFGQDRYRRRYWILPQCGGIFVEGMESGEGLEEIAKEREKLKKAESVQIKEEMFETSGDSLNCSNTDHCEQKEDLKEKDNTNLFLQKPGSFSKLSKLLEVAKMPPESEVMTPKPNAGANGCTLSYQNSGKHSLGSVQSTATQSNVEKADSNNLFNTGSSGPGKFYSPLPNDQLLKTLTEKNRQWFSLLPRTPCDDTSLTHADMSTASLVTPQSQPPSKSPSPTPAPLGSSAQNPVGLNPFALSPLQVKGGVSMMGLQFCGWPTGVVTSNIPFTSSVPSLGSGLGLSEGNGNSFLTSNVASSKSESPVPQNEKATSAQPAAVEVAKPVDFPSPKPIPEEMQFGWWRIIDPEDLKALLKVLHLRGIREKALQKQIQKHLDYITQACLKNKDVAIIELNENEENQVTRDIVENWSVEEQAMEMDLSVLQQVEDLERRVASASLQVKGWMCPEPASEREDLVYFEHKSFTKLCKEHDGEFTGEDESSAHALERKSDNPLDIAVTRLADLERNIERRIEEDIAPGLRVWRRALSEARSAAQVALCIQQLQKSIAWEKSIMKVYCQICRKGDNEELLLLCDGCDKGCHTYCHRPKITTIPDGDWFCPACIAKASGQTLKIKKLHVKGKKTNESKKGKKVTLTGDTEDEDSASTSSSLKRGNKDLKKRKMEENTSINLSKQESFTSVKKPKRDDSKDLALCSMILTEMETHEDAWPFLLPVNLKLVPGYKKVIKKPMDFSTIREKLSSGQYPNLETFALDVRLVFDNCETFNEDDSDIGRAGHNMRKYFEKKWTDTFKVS
Method in brief: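 AlphaScreen displacement of biotin-H3(5-23)K14Ac peptide (50 nM final) from BAZ2B (50 nM final) in PBS pH 7.4, 0.01% Tween-20; complex preformed 30 min RT, then compounds (top 110 uM) 30 min RT, beads 20 min dark.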
% is scaled to controls: 0 for no effect and ±100 for the full control effect; potency is read from the fitted curve at half-maximal effect.
Also: nearly all actives have a fitted effect of over 60% in size.

SMILES	activity change, negative = inhibition	Potency
CCCCOC(=O)CSc1ncnc2sc3c(c12)CCC(C)C3 (stereo unspecified)	18.9%	
O=C(CCC1CCCN(Cc2ccc(O)c(Cl)c2)C1)NCc1ccccc1F (stereo unspecified)	-15%	
O=c1c2cccnc2n(Cc2cccc(F)c2)c(=O)n1Cc1ccccc1Cl	41.6%	
COc1cc(NC(=O)c2cc(C3CC3)nc3c2c(C)nn3-c2ccccc2)cc(OC)c1	10.3% [at 57.1 µM]	
COc1cccc(CNCCSc2nnnn2C)c1OCc1ccccc1Cl	-22%	
N#C/C(=C\c1ccccc1C(F)(F)F)C(=O)Nc1ccccc1F	6.18%	
O=C(/C=C/c1ccccc1)Nc1cc(-c2nc3cc(Cl)ccc3o2)ccc1Cl	-6.45%	
COc1ccc(-c2nn(-c3ccccc3)cc2CN2CCCO2)c(F)c1	-14.8%	
Cc1oc(-c2ccccc2)nc1Cn1c(SCc2cccc(C(F)(F)F)c2)nc2cccnc21	-3.84%	
Cc1cccc(C(=O)Nc2ccccc2N2CCN(c3ccc(F)cc3)CC2)c1	-8.8%	
O=C(NC1CCCCC1)c1ccc2c(c1)N(Cc1ccc(Cl)cc1)C(=O)c1ccccc1S2=O (stereo unspecified)	-6.93%	
CCc1ccc(OCC(=O)N(Cc2ccccc2)C2CCS(=O)(=O)C2)cc1 (stereo unspecified)	4.48%	
CCCCc1nc2ccccc2c(NC(=O)CN2CCN(C)CC2)c1CCC		50.1 µM (active)
Cc1ccc2cccc(NC(=O)c3ccc(OC(C)C)cc3)c2n1	-7.03%	
O=C(CSc1nccn1Cc1ccc(F)cc1)NCc1ccccc1	-22%	
COC(=O)c1ccc(NC(=O)CCc2c(C)nn(-c3ccc(N4CCCC4)nn3)c2C)cc1	-25.5%	
CCOC(=O)c1c(NC(=O)c2cc(CC)on2)sc(C(C)=O)c1C	2.03%	
Cc1c(C)n(Cc2ccc(Cl)cc2)c2ccc(C(=O)NCCCN3CCOCC3)cc12		39.8 µM (active)
CCOC(=O)c1cnc2c(C)cc(C)cc2c1Nc1ccc(N2CCOCC2)cc1		7.08 µM (active)
CCOc1ccccc1/C=c1\sc2nc(-c3ccco3)nn2c1=O		50.1 µM (active)
CCn1c2ccccc2c2cc(NC(=O)COc3ccc(C)cc3C)ccc21	2.19%	
Cc1ccc(CS(=O)(=O)c2ncc(Cl)c(C(=O)Nc3nnc(C)s3)n2)cc1	-35.7%	
C#CCOCCOCCOCCNc1nc(N2CCN(C(=O)CCCCCCCCCCNC(=O)Cn3cc(CCCCCN)nn3)CC2)nc(N2CCN(C(=O)CCCCCCCCCCNC(=O)[C@H](CO)n3cc(CCCSC)nn3)CC2)n1		50.1 µM (active)
CCc1ccc(-n2nc(C)c3c(C)cc(=O)n(CC(=O)Nc4ccc(F)cc4C)c32)cc1	-2.03%	
Cc1cc(-c2csc(N)n2)c(C)n1-c1ccccc1		44.7 µM (active)
COc1ccc(C)cc1N(CC(=O)N1CCC(C)CC1)S(=O)(=O)c1ccc(C)cc1	-0.594%	

SMILES	activity change, negative = inhibition	Potency
COc1ccc(OC)c(CCNC(=O)c2nn(C)c3c2CS(=O)(=O)c2ccccc2-3)c1	-27.6%	
Cc1cc(C)cc(NS(=O)(=O)c2cc3c(cc2C)NC(=O)CO3)c1	-32.2%	
Cc1ccc2c(=O)cc(C(=O)Nc3sc4c(c3C(=O)NCc3cccnc3)CCCC4)oc2c1	-18.1%	
Cc1ccc(CSCC(=O)N(C)CC(=O)Nc2ccc(C)cc2)cc1	1.11%	
O=C(c1cc(C(=O)N2CCN(c3ccc(F)cc3)CC2)cc([N+](=O)[O-])c1)N1CCN(c2ccc(F)cc2)CC1	-32.9%	
Cc1csc(=NC(=O)c2ccccc2)n1CCO	3.79%	
O=C(O)C(c1ccccc1)N1C(=O)/C(=C\c2ccc(-c3cccc(Cl)c3)o2)SC1=S (stereo unspecified)		22.4 µM (active)
COC(=O)c1scc(-c2ccc(C)cc2)c1S(=O)(=O)Nc1cc(Cl)c(OC)cc1OC	-22.8%	
C#CCOCCOCCOCCNc1nc(N2CCN(C(=O)CCCCCCCCCCNC(=O)[C@H]([C@@H](C)CC)n3cc(CCCCN=C(N)N)nn3)CC2)nc(N2CCN(C(=O)CCCCCCCCCCNC(=O)[C@H](CO)n3cc(CCCSC)nn3)CC2)n1		50.1 µM (active)
COc1ccc(Nc2ncc(F)c(N3CCOCC3)n2)cc1	-27%	
CCN1C(=O)c2ccccc2Sc2ccc(NC(=O)Cc3ccc(OC)cc3)cc21	-3.41%	
C#CCOCCOCCOCCNc1nc(N2CCN(C(=O)C(Cc3ccc(O)cc3)n3cc(C(N)CC(C)C)nn3)CC2)nc(N2CCN(C(=O)C(Cc3ccc(O)cc3)n3cc(C(N)C(C)CC)nn3)CC2)n1 (stereo unspecified)		56.2 µM (active)
Cn1c(=O)c2c(SCC(=O)N3CCc4ccccc43)nc(-c3ccc(Cl)cc3)nc2n(C)c1=O	31.3%	
CC(C)(C)OC(=O)N1CCC(NC(=O)c2[nH]cnc2C(=O)N[C@@H](Cc2ccccc2)C(=O)OCc2ccccc2)CC1	-15.2%	
COc1ccc(-c2nc(SCC(=O)N3CCCC3)n[nH]2)cc1	4.84%	
O=C(CC1N=C2c3ccccc3N=C(SCc3ccccc3Cl)N2C1=O)NCc1ccco1 (stereo unspecified)		50.1 µM (active)
CSCCC(NC(=O)c1ccco1)C(=O)Nc1cc(C)ccn1 (stereo unspecified)	1.06%	
CCCNC(=O)C(CC)n1nc(CC)n2c(cc3oc(C)cc32)c1=O (stereo unspecified)	-2.51%	
COc1ccc2ccccc2c1CNc1nnnn1C	-10.5%	
Cc1ccc(S(=O)(=O)N2CCN(Cc3cccc(C)c3O)CC2)cc1	11.2%	
Cc1ccccc1NC(=O)CN1C(=O)N/C(=C\c2cccn2-c2cccc(C(=O)O)c2)C1=O		20 µM (active)
Cn1c(=O)sc2cc(NS(=O)(=O)c3ccc(C(C)(C)C)cc3)ccc21	-24%	
CCCC(=O)OCC(=O)Nc1cc(Cl)ccc1[N+](=O)[O-]		39.8 µM (active)
COc1ccc(-c2onc(C)c2C)cc1S(=O)(=O)NCC1CCN(Cc2cccc(F)c2)CC1	-27.4%	
COc1cccc(NC(=O)c2ccc3nc(CCc4ccccc4)oc3c2)c1	0.792%	

Source: PubChem BioAssay AID504333 (National Center for Advancing Translational Sciences (NCATS), 2011)
